Tested on: PPARg:RXRa IVT, anti-PPARg (NR concentration 270 nM, RXRa partner concentration 90 nM)
Experiment: PBM binding z-score (relative to random genomic background probes); higher = stronger binding; sequences stand for … in GC…GCGATTGACAGCGTAGAATGAAGG
Procedure, shortened: (§1)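 Ligand-free nuclear receptor dimers were bound for 1 h to custom Agilent 4×180K protein-binding microarrays. Detection used antibodies against each partner (one per run). Binding z-scores rest on regression-normalized fluorescence, with random background probes as the reference.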

| Sequence | PBM binding z-score |
| --- | --- |
| ATATGTAGGTTATCGGGGCATTCAGTTTGCGCAT | 7.25 |
| TCTAGTTGGTCAAATGTCACACACTCGAAATGCG | 3.59 |
| CTACCAAGGTGAACAAGGTCGTTGGTTACTATTC | 2.45 |
| TCTTGTAGGTCAGCAGGTTAAGAAAGCTGGCCAA | 7.39 |
| CGAACTTGGTCAGAACAGGACAGTGAAGGATGAT | 0.0276 |
| ACAGACAGGTGAGTGAAGGTAACTGAGCTGGACG | 0.903 |
| TCTATTAGTTGAAGGGCATCCGACGAGTCCGTTT | 0.399 |
| AGTCAAAGTTCATCTAGGTAAAGTAAGATATGCT | 3.88 |
| CCTTACGGGTCAAGGTTACAGCACGGGTGGTACG | 3.96 |
| CAAACTACGTCAAGGTCAAAGTCGGTTTGTGCCA | 1.93 |
| CCTCGGAGGACATCAGGAGGTCAGAGCTGCCAGA | 0.307 |
| AGAACGAGGGCAATGAGTTGGTAGCACGGGTGGC | 2.58 |
| AGTTAAAGTTCAGGACGAGGTAACGTAAAGCACG | 1.18 |
| ACAGACAGGTGAGTGCAGGTAACTCAGCTGGACG | 1.05 |
| TCATATAGGTAAAAGGTGAAAGCCGGTGTGGTAA | 4.98 |
| GCTGCTTGGTCAGGTTGGTCAGCTAACGGGTACG | 0.0885 |
| CCTTACGGGTCACTCCAGGTTAGAGCATCGGAGT | 3.37 |
| CCTACTGGGCCAAAAAGGACATTGATGCCGATAA | 2.63 |

Tested on: PPARg DBDmut:RXRa IVT, anti-PPARg (DBD mutation: PPARg1 K132A/R137A, NR concentration 270 nM, RXRa partner concentration 90 nM)
Experiment: as above
Procedure, shortened: as §1

| Sequence | PBM binding z-score |
| --- | --- |
| CTACCAAGGTGAACAAGGTCGTTGACTACTATTC | 0.603 |
| GCTAGCTGGTCAGTAAAAGGTCACACACCGGTCG | 0.0238 |
| AGTCAAAGTTCACTAGGTAACGTCAGATTCAGCT | 1.36 |
| CTCGAAAGGTAGGTTGAGGTGAGTATACGGATAA | 0.405 |
| TCATATAGGTAAATGCGAGGTGAAAGTCCGATCT | 1.27 |
| TAGCCTAGGGCATTGGGCCAGTATAGTACGCATC | -0.149 |
| ATCTCTAGGTAAAGTTCAGTAAAAGATCGATAGA | 1.82 |
| CAGCCTAGGTCAGGGCTAGTATAGGAGGAACGTT | -1.23 |
| CAGACTAGGTCAGGGCCAGTATAGGAGGAACGTT | 0.269 |
| CCTCGGAGGACAGAAGGTCAGAGTTGTCCGCTTT | -1.27 |
| CTCGAAAGGTCGGTTGAGGTGAGTATCCGGATAA | -0.0361 |
| ATCGAAAGGTCGAGGTGAGTATAGAGAAAGGGAA | 0.636 |
| AATACAGGGTCATCGTAGGCCAAAGTACGCACAG | 3.81 |
| CGTCCAAGCTCAATGCTAGGTCAGTGAAAGCATT | -1.2 |
| ATCTCTAGGTAAAGATAGTTCAGTGACTGCAAAT | 1.25 |
| TCTATTAGTTGAAGGGCAACCGGCGAGTCCGTTT | 0.341 |
| CTCGAAACGTCGGTTGAGGTGAGTATACGGATAA | 0.192 |
| ACTAGCAGGCCAAGGGACACTCAAGATTAGTCCG | -1.43 |
| TTACCAAGGTTAAGGTCGTTGATCCCTCTGTAGA | 0.246 |
| GCTGCTAGGTCAGGTTGGACAGCTAACGGGTACG | -0.356 |

| Sequence | PBM binding z-score |
| --- | --- |
| GCTATTCGTTGAAAGGGCAACCGAATGATTCTCG | 0.733 |
| CAAACTAGGTCAAAGGTCAATGTCGAGCCAACCA | 5.2 |
| ATATGTAGGTTATCGGGGCATTCAGTTTGCGCAT | 3.45 |
| TCTAGTTGGTCAAATGTCACACACTCGAAATGCG | 1.9 |
| CTACCAAGGTGAACAAGGTCGTTGGTTACTATTC | 0.303 |
| TCTTGTAGGTCAGCAGGTTAAGAAAGCTGGCCAA | 2.94 |
| CGAACTTGGTCAGAACAGGACAGTGAAGGATGAT | 0.221 |
| ACAGACAGGTGAGTGAAGGTAACTGAGCTGGACG | -0.468 |
| TCTATTAGTTGAAGGGCATCCGACGAGTCCGTTT | 0.276 |
| AGTCAAAGTTCATCTAGGTAAAGTAAGATATGCT | 1.43 |
| CCTTACGGGTCAAGGTTACAGCACGGGTGGTACG | 0.601 |
| CAAACTACGTCAAGGTCAAAGTCGGTTTGTGCCA | 0.681 |
| CCTCGGAGGACATCAGGAGGTCAGAGCTGCCAGA | -1.23 |
| AGAACGAGGGCAATGAGTTGGTAGCACGGGTGGC | 0.246 |
| AGTTAAAGTTCAGGACGAGGTAACGTAAAGCACG | 0.861 |
| ACAGACAGGTGAGTGCAGGTAACTCAGCTGGACG | 0.0571 |
| TCATATAGGTAAAAGGTGAAAGCCGGTGTGGTAA | 0.678 |
| GCTGCTTGGTCAGGTTGGTCAGCTAACGGGTACG | -0.778 |
| CCTTACGGGTCACTCCAGGTTAGAGCATCGGAGT | -0.182 |
| CCTACTGGGCCAAAAAGGACATTGATGCCGATAA | -0.447 |
